Several values for one entry are separate records, joined by “and”; a condition that tells them apart may be missing. Identical values can stand only once. Values without a mark were called inactive. Inconclusive results are not listed. Activity calls are given as the source filed them. Unless noted, the call rests on the fitted dose curve; in most records, active means well fitted curve in the direction sought with a large enough effect in the repeat runs; inconclusive means weak or mixed curves; inactive means no such curve, though single readings can be large; an effect the other way counts as inactive or inconclusive.

Test [1] can be described thus: qHTS assay to identify small molecule agonists of the hypoxia (HIF-1) signaling pathway - cell viability counter screen (AID 1224844; calls by dose curve; further: nearly all actives have a fitted effect of over 50% in size). The method in brief:
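HRE-bla ME-180; 0.5% dFBS; cpd 17 h, 37C, 5% CO2; CellTiter-Glo lum., 30 min RT, post-FRET read, same wells.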

Test [2] is described as follows: qHTS assay to identify small molecule agonists of H2AX (AID 1224845; active means well fitted activation curve with a large enough effect in the signal ratio in the repeat runs, not every such curve was filed as active; the % refers to the signal ratio). Summed up: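 Wild-type CHO-K1 cells plated overnight, then exposed 3 hr at 37C to compounds at 15 concentrations (0.76% DMSO). Lysed, then HTRF anti-pH2AX(S139)-cryptate/anti-H2AX-d2 detection after 24 hr at room temperature; emissions 665 and 620 nm.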
Test [3] in a line: qHTS assay to identify small molecule agonists of the hypoxia (HIF-1) signaling pathway (AID 1224846; active means well fitted activation curve with a large enough effect in the signal ratio in the repeat runs, not every such curve was filed as active; the % refers to the signal ratio). The method in brief: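 Reporter induction in HRE-bla ME-180 cells is taken as agonism: cells sit 5 hrs after plating, receive compounds or DMSO only, incubate 17 hrs at 37C under 5% CO2, and are loaded with CCF4-AM for beta-lactamase FRET measurement.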
Test [4] can be described thus: qHTS assay to identify small molecule agonists of H2AX - cell viability counter screen (AID 1224847; calls by dose curve; further: top concentration of the series differs between compounds; nearly all actives have a fitted effect of over 30% in size). The method in brief:
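After overnight plating of 1000 CHO-K1 cells per well, a 15-concentration compound series was applied for 3 hr at 37C. Luminescence from CellTiter-Glo, read following 30 min at room temperature, reflected cell viability.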

A short description of test [5]: qHTS assay to identify small molecule antagonists of the estrogen related receptor (ERR) signaling pathway from Tox21 library (AID 1224848). Further: nearly all actives have a fitted effect of over 50% in size. The method in brief:
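First, 2,000 ERR cells per well were plated and held 6 h at 37 C/5% CO2. Next, compounds in DMSO were pinned in and left 18 h at 37 C. Finally, ONE-Glo was added and luminescence read after 30 min at room temperature.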

A short description of test [6]: qHTS assay to identify small molecule agonists of the estrogen related receptor (ERR) signaling pathway from Tox21 library (AID 1224849; calls by dose curve; further: nearly all actives have a fitted effect of over 15% in size). As to conditions: ERR reporter cell line, ONE-Glo luciferase, 18 h; at 92.4 µM (top of the series). The method in brief: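 Tox21 compounds tested for ERR agonism in an NTP reporter cell line: 18 h treatment at 37 C, then ONE-Glo luminescence.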
Background: In qHTS, concentration-response curves come from the screen itself.

Test [7] in a line: qHTS RealTime-Glo MT Cell Viability Assay in HepG2 cells - 24 hour (AID 1224867). Further: nearly all actives have a fitted effect of over 50% in size. Summed up: (§1)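 Viability was tracked continuously by NanoLuc luminescence from prosubstrate reduced by living HepG2 cells, at successive time points over 40 h of compound exposure. Cells with reagent were preincubated 5 h at 37 °C before compound addition.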
Test [8] can be described thus: qHTS RealTime-Glo MT Cell Viability Assay in HEK293 cells - 32 hour (AID 1224868). Further: nearly all actives have a fitted effect of over 50% in size. Further: potency means the concentration at half of the fitted maximal effect. Summed up:
(§2)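 Viability tracked continuously by luminescence as live cells reduce a prosubstrate for NanoLuc; HEK293 cells preincubated 5 h, compound-treated at 37 C, and read at 0, 8, 16, 24, 32 and 40 h.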

A short description of test [9]: A CellTox Green Cytotoxicity Assay to monitor cytotoxicity in HEK293 cells - 0 hour (AID 1224869). Further: nearly all actives have a fitted effect of over 50% in size. Summed up:
(§3)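 Tox21 screen in HEK293: membrane-impermeant cyanine dye fluoresces on binding dead-cell DNA; compound pinned 5 h post-seeding, plates held at 37 C, signal read repeatedly through 40 h.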

Test [10] is described as follows: qHTS RealTime-Glo MT Cell Viability Assay in HepG2 cells - 40 hour (AID 1224870). Further: nearly all actives have a fitted effect of over 50% in size. Summed up:
(§4)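 HepG2 cells mixed with RealTime-Glo MT reagents (NanoLuc plus cell-permeant prosubstrate) were seeded at 600 cells/well, incubated 5 h at 37 C/5% CO2, then pinned with compounds in DMSO; nonlytic luminescence tracked viability during 40 h treatment.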

Test [11] is described as follows: A CellTox Green Cytotoxicity Assay to monitor cytotoxicity in HEK293 cells - 40 hour (AID 1224871). Further: nearly all actives have a fitted effect of over 45% in size. Summed up:
as §3

A short description of test [12]: qHTS RealTime-Glo MT Cell Viability Assay in HEK293 cells - 16 hour (AID 1224872). Further: nearly all actives have a fitted effect of over 50% in size. Further: potency means the concentration at half of the fitted maximal effect. The method in brief: as §2
Test [13] can be described thus: qHTS RealTime-Glo MT Cell Viability Assay in HepG2 cells - 8 hour (AID 1224873). Further: nearly all actives have a fitted effect of over 55% in size. Summed up:
as §4

Test [14] can be described thus: qHTS RealTime-Glo MT Cell Viability Assay in HEK293 cells - 40 hour (AID 1224874). Further: nearly all actives have a fitted effect of over 50% in size. Further: potency means the concentration at half of the fitted maximal effect. As to conditions: RealTime-Glo luminescence; max response: hits give low values. Summed up:
(§5)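 HEK293 + NanoLuc + prosubstrate, 600 cells/well; 5 h, 37 C/5% CO2; compound 23 nL in DMSO by pintool; 37 C; luminescence read at 0, 8, 16, 24, 32 and 40 h time points.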

Test [15] can be described thus: A CellTox Green Cytotoxicity Assay to monitor cytotoxicity in HEK293 cells - 24 hour (AID 1224875). Further: nearly all actives have a fitted effect of over 45% in size. The method in brief: as §3
Test [16] is described as follows: A CellTox Green Cytotoxicity Assay to monitor cytotoxicity in HepG2 cells - 16 hour (AID 1224876). Further: nearly all actives have a fitted effect of over 45% in size. The method in brief:
(§6)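 Measurements at 0, 8, 16, 24, 32 and 40 h of treatment captured CellTox Green fluorescence in HepG2 cells that had been co-plated with reagent and preincubated 5 h at 37 C/5% CO2.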

Test [17] is described as follows: qHTS RealTime-Glo MT Cell Viability Assay in HepG2 cells - 32 hour (AID 1224877). Further: nearly all actives have a fitted effect of over 55% in size. Summed up:
as §1

Test [18] is described as follows: A CellTox Green Cytotoxicity Assay to monitor cytotoxicity in HepG2 cells - 24 hour (AID 1224878). Further: nearly all actives have a fitted effect of over 45% in size. Summed up: as §6
Test [19] can be described thus: A CellTox Green Cytotoxicity Assay to monitor cytotoxicity in HepG2 cells - 40 hour (AID 1224879). Further: nearly all actives have a fitted effect of over 40% in size. Summed up: as §6
Test [20] in a line: qHTS RealTime-Glo MT Cell Viability Assay in HEK293 cells - 0 hour (AID 1224880). Summed up: as §5
On the % scale 0 is the no-effect control and ±100 the full control effect.

Regarding `O=C(Cc1ccccc1)OCCc1ccccc1`, the Potency entry in test [1], in test [2], in test [4], in test [5], in [7] and in test [8] was “inactive” each time. Further, the Potency entry in [9], in [10], in test [11], in [12], in test [13] and in test [15] was “inactive” throughout. Besides, the Potency entry in test [16], in test [17], in test [18] and in test [19] was “inactive” each time. Moreover, the compound was called inactive in test [3] and in [20]. Besides, the activity change, positive = activation in test [6] is -0.535%. Also, the max response in [14] was 2.91%.
Turning to `CC(C)(C)OOC(C)(C)CCC(C)(C)OOC(C)(C)C`, the Potency entry in test [1], in [2], in test [4], in test [5], in test [7] and in [8] was “inactive” in each case. Besides, the Potency entry in [9], in [10], in test [12], in test [13], in test [15] and in [16] was “inactive” each time. The Potency entry in test [17], in [18] and in [19] was “inactive” each time. The compound was classed as inactive in test [3] and in test [20]. The activity change, positive = activation in [6] is 2.37%. Also, in test [14], the max response is 9.43%.
`COc1cc(CC(C)N)c(OC)cc1Br` (stereo not given): the Potency entry in test [1], in test [2], in test [4], in [5], in [9] and in [10] was “inactive” throughout. In addition, the Potency result in test [11], in test [12], in test [13], in test [15], in test [16] and in [17] was “inactive” throughout. Further, the compound was called inactive in test [3] and in test [20]. The activity change, positive = activation in test [6] is -12.2%.
Regarding `CCCN(CCC)C(=O)Cc1c(-c2ccc(Cl)cc2)nc2ccc(Cl)cn12`, the Potency result in [1], in test [2], in [4], in test [7], in test [9] and in test [10] was “inactive” throughout. The Potency entry in [11], in [13], in test [15], in test [16], in test [17] and in [18] was “inactive” each time. The compound was called inactive in test [3] and in test [20]. Further, the Potency in test [8], in test [12] and in [14] was 5.35 µM (active) throughout.
For `O=C([O-])c1ccccn1.O=C([O-])c1ccccn1.O=C([O-])c1ccccn1.[Cr+3]`, the Potency result in [1], in test [2], in [4], in [7], in test [8] and in [9] was “inactive” throughout. The Potency entry in [10], in test [11], in test [12], in test [13], in test [15] and in test [16] was “inactive” each time. Besides, the Potency entry in test [17], in test [18] and in test [19] was “inactive” in each case. In addition, the result in test [3] and in [20] was inactive. The max response in test [14] is 2.2%.
In the case of `O=C(NC(=O)c1cc(F)c(F)cc1Cl)Nc1cc(F)ccc1N1CCC(C(=O)O)CC1`, the Potency result in test [1], in [2], in test [4], in test [7], in test [8] and in test [9] was “inactive” in each case. Moreover, the Potency entry in test [10], in test [11], in [12], in test [13], in test [15] and in test [16] was “inactive” each time. Further, the Potency result in [17] was “inactive”. Besides, the compound was called inactive in [3] and in test [20]. Also, the max response in [14] is 19.9%.
For `Clc1ccc(Cl)c(Cl)c1`, the Potency result in test [1], in [2], in [4], in test [5], in test [7] and in test [8] was “inactive” each time. The Potency entry in test [9], in test [10], in [11], in test [12], in test [13] and in [15] was “inactive” each time. Also, the Potency result in test [16], in [17], in test [18] and in test [19] was “inactive” each time. The result in test [3] and in test [20] was inactive. The activity change, positive = activation in [6] is -0.809% and 5.15%. Moreover, the max response in test [14] was -1.09% and 2.8%.

(Values after PubChem BioAssay (Tox21).)
